From paper PMC7862700, “An all-to-all approach to the identification of sequence-specific readers for epigenetic DNA modifications on cytosine” come the findings set out here.

Holding throughout (experiment): DAPPL (digital affinity profiling via proximity ligation, sequencing); 10 mM Tris-HCl pH 7.5, 50 mM NaCl, 1 mM DTT, 4% glycerol, room temperature, 30 min; GST-TFs on glutathione beads, 16-mer random dsDNA library, 0.1% formaldehyde crosslink after washing; high values mean tight binding
One assay addresses T1, FLI1 (Homo sapiens, UniProt Q01543 1-452).
T1 sequence: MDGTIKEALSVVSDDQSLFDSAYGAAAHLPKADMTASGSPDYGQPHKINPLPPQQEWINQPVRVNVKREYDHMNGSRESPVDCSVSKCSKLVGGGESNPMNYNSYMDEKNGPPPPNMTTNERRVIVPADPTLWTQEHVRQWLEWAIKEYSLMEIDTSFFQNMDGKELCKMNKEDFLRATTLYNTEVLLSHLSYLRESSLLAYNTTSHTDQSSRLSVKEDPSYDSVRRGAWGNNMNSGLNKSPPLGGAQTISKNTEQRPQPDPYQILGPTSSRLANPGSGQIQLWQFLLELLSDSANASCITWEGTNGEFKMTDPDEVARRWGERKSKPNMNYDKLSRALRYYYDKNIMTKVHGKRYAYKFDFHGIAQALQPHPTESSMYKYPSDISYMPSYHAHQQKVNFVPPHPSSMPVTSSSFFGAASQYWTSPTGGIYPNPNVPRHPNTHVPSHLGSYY
The following applies: protein: recombinant; tags: N-terminal GST; dsDNA, one strand shown. In short, it runs like this: (§1)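 Sequencing on an Illumina NextSeq500 followed washing, crosslinking with 0.1% formaldehyde, proximity ligation (BsaI/T4 ligase, 1 h, 37 °C) and PCR amplification of pools that had been incubated for 30 min at room temperature with 200 nmole of a random double-stranded 16-mer DNA library in Tris/NaCl/DTT/glycerol buffer. Each pool held DNA-barcoded human transcription factors, expressed in yeast as GST fusions and captured on glutathione beads, plus a tag-only sample. Binding signal is a hexamer's read frequency for a factor divided by its frequency in the tag-only sample.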

A further assay concerns the target T2, ELK1 (Homo sapiens, UniProt P19419 1-428).
T2 sequence: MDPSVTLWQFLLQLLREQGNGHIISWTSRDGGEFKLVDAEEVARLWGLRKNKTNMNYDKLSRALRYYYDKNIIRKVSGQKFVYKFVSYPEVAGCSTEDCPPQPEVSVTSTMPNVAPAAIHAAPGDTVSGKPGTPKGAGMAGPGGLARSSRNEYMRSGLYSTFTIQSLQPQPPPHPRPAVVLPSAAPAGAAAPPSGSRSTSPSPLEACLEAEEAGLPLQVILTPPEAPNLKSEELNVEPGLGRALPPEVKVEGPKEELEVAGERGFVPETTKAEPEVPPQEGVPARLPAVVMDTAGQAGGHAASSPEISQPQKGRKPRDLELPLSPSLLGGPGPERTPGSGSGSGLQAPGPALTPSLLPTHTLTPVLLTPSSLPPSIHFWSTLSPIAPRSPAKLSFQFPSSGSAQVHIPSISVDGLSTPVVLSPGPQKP
The conditions noted are these: protein: recombinant; tags: N-terminal GST; dsDNA, one strand shown. A digest of the protocol: as §1

For another assay, the target named is T3, GABPA (Homo sapiens, UniProt Q06546 1-454).
T3 sequence: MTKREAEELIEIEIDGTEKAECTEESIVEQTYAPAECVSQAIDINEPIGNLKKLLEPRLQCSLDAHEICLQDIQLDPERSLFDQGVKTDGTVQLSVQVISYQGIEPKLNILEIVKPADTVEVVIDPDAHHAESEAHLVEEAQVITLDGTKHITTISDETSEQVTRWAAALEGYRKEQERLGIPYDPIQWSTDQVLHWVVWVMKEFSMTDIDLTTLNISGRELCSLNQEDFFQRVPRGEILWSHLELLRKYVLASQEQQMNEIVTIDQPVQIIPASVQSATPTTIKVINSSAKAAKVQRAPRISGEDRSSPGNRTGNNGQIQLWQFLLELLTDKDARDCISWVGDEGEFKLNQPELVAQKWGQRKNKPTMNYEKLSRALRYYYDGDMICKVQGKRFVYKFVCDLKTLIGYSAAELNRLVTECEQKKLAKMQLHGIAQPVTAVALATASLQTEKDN
The following applies: protein: recombinant; tags: N-terminal GST; dsDNA, one strand shown. In short, it runs like this:
as §1

The next assay addresses T4, ERG (Homo sapiens, UniProt P11308 1-479).
T4 sequence: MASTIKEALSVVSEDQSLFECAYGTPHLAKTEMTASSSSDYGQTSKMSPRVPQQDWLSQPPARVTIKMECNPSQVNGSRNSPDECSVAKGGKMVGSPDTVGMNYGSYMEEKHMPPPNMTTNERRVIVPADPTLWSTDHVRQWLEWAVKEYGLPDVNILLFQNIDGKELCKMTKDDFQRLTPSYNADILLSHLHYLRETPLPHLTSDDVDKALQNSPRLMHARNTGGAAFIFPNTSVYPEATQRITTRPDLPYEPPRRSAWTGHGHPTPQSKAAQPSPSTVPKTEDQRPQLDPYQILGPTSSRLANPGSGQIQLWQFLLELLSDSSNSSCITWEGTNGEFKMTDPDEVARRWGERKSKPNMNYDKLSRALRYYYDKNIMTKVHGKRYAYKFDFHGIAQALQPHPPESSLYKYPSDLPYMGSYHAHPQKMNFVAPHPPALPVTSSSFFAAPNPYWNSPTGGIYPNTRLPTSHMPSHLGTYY
The conditions noted are these: protein: recombinant; tags: N-terminal GST; dsDNA, one strand shown. A digest of the protocol:
as §1

A further assay addresses ELF1 (Homo sapiens, UniProt P32519 1-619). The conditions noted are these: protein: recombinant; tags: N-terminal GST; dsDNA, one strand shown. A digest of the protocol:
as §1

Another assay has as its target T5, EHF (Homo sapiens, UniProt Q9NZC4 1-300).
T5 sequence: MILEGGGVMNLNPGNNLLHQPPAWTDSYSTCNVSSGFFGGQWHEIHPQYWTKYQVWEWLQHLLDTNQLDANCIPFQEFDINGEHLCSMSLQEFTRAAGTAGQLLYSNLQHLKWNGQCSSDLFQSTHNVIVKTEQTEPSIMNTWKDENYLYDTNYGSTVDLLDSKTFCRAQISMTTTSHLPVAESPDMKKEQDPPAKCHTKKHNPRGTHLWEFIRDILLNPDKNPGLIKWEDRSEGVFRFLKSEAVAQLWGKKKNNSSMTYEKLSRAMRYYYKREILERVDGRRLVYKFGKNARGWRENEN
The following applies: protein: recombinant; tags: N-terminal GST; dsDNA, one strand shown. A digest of the protocol: as §1

The target of the next assay is SPI1 (Homo sapiens, UniProt P17947 1-270). The following applies: protein: recombinant; tags: N-terminal GST; dsDNA, one strand shown. A digest of the protocol:
as §1

A further assay deals with SPIB (Homo sapiens, UniProt Q01892 1-262). The following applies: protein: recombinant; tags: N-terminal GST; dsDNA, one strand shown. A digest of the protocol:
as §1

A further assay has as its target T6, ELK3 (Homo sapiens, UniProt P41970 1-407).
T6 sequence: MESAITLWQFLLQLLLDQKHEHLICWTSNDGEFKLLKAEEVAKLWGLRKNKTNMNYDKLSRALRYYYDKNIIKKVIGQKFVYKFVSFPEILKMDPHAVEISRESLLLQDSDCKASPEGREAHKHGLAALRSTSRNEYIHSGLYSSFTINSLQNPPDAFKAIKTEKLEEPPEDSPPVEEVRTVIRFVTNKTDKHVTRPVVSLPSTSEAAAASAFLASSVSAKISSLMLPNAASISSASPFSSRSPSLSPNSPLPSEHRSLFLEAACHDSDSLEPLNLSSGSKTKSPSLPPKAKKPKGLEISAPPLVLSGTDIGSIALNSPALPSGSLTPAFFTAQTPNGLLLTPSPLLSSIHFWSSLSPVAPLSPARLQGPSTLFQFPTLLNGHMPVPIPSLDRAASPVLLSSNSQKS
The conditions noted are these: protein: recombinant; tags: N-terminal GST; dsDNA, one strand shown. A digest of the protocol:
as §1

A further assay concerns the target T7, FEV (Homo sapiens, UniProt Q99581 1-238).
T7 sequence: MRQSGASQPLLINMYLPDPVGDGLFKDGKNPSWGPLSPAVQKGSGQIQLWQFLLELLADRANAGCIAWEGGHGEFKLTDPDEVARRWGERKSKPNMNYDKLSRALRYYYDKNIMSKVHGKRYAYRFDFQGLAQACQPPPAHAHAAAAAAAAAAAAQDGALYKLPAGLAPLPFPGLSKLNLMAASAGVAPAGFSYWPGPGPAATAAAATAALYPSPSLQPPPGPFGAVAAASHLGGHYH
The conditions noted are these: protein: recombinant; tags: N-terminal GST; dsDNA, one strand shown. A digest of the protocol: as §1

The next assay addresses ETV5 (Homo sapiens, UniProt P41161 1-510). The following applies: protein: recombinant; tags: N-terminal GST; dsDNA, one strand shown. A digest of the protocol: as §1
The next assay deals with HSF1 (Homo sapiens, UniProt Q00613 1-529). The conditions noted are these: protein: recombinant; tags: N-terminal GST; chain copies: 3; dsDNA, one strand shown. In short, it runs like this:
as §1

Another assay has as its target T8, SPIC (Homo sapiens, UniProt Q8N5J4 1-248).
T8 sequence: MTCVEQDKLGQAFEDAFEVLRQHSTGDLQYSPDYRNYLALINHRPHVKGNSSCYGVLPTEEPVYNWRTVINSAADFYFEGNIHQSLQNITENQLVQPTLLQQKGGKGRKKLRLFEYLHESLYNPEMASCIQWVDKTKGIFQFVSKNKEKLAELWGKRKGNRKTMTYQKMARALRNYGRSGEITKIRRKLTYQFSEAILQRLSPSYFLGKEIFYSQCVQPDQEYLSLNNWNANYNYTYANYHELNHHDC
The following applies: protein: recombinant; tags: N-terminal GST; dsDNA, one strand shown. In short, it runs like this: as §1

For a further assay, the target named is ELF4 (Homo sapiens, UniProt Q99607 1-663). The conditions noted are these: protein: recombinant; tags: N-terminal GST; dsDNA, one strand shown. A digest of the protocol:
as §1

For another assay, the target named is T9, ELK4 (Homo sapiens, UniProt P28324-2 1-405).
T9 sequence: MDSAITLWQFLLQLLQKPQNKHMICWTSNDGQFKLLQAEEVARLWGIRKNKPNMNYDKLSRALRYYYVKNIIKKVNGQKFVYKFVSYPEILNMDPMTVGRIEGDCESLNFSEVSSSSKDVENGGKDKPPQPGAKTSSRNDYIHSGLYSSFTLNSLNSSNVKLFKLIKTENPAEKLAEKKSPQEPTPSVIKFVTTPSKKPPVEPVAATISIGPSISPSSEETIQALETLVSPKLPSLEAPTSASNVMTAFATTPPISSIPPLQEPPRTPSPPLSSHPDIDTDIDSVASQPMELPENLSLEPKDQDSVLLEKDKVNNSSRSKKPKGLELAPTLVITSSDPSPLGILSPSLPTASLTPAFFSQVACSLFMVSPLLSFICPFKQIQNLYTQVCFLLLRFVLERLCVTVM
The conditions noted are these: protein: recombinant; tags: N-terminal GST; dsDNA, one strand shown. In short, it runs like this:
as §1

For the next assay, the target named is T10, ETV2 (Homo sapiens, UniProt O00321 1-342).
T10 sequence: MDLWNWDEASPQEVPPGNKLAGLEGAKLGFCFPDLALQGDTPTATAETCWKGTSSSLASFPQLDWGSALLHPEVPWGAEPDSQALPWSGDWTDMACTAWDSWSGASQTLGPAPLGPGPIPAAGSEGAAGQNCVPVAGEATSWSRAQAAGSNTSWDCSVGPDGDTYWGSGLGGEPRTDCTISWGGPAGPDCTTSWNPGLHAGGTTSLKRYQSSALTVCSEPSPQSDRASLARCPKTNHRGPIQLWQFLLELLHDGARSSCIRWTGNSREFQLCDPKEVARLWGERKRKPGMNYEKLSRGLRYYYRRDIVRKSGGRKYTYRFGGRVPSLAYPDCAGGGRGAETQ
The conditions noted are these: protein: recombinant; tags: N-terminal GST; dsDNA, one strand shown. A digest of the protocol: as §1

In a further assay the target is CRX (Homo sapiens, UniProt O43186 1-299). The conditions noted are these: protein: recombinant; tags: N-terminal GST; dsDNA, one strand shown. In short, it runs like this: as §1
Another assay concerns the target ETV1 (Homo sapiens, UniProt P50549 1-477). The following applies: protein: recombinant; tags: N-terminal GST; dsDNA, one strand shown. A digest of the protocol:
as §1

SPIB, sequence (Q01892 whole entry): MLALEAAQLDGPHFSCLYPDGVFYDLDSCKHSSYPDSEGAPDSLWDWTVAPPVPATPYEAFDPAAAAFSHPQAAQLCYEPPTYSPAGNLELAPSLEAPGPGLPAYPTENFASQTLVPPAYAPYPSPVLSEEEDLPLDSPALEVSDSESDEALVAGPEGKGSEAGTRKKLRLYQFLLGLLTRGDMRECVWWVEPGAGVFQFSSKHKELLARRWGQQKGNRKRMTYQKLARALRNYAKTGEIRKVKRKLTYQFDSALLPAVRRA
ETV5, sequence (P41161 whole entry): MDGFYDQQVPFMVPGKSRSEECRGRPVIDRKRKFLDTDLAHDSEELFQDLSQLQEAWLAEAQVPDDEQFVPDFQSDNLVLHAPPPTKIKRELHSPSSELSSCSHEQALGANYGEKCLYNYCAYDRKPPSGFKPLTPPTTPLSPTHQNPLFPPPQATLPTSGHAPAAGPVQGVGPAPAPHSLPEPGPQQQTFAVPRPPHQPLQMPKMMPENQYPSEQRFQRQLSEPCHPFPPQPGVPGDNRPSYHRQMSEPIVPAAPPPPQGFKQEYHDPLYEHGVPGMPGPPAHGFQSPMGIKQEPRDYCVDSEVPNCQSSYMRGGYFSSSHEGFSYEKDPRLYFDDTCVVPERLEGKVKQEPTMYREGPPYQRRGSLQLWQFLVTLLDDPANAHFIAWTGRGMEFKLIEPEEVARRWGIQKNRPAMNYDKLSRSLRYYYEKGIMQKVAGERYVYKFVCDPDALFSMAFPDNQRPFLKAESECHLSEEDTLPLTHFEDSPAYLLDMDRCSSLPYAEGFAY
ELF1, sequence (P32519 whole entry): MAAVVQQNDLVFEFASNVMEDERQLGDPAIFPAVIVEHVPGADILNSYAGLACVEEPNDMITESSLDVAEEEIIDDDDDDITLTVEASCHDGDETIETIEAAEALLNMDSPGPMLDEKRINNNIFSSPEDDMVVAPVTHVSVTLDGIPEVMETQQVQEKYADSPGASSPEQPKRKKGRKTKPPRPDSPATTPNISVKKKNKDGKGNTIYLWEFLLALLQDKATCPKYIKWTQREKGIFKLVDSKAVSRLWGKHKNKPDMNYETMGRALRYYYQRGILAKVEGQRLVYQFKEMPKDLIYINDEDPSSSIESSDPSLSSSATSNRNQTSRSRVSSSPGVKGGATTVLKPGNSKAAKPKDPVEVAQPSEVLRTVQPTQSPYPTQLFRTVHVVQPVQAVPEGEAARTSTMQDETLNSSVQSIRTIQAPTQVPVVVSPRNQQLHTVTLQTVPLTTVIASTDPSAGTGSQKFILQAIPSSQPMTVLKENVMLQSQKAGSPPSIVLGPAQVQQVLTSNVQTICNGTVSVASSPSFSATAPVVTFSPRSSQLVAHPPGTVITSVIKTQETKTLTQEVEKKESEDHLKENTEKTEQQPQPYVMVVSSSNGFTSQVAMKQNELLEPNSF
ELF4, sequence (Q99607 whole entry): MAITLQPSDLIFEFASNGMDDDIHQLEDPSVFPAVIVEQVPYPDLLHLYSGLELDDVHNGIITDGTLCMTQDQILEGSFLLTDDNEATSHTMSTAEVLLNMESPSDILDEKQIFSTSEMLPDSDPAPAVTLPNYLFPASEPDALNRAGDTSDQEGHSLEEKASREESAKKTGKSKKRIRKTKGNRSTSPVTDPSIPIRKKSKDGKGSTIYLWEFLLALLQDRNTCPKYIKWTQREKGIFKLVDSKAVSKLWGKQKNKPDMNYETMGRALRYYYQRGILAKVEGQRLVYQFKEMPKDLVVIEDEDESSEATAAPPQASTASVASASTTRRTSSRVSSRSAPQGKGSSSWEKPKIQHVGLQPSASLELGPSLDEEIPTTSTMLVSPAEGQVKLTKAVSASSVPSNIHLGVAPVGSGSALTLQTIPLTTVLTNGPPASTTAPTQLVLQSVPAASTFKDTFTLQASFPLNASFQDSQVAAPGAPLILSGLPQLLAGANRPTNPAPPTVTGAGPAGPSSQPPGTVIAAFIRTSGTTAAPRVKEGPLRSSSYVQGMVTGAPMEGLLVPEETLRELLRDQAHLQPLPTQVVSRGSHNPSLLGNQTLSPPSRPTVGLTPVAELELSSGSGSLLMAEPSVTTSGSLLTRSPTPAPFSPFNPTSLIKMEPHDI
CRX, sequence (O43186 whole entry): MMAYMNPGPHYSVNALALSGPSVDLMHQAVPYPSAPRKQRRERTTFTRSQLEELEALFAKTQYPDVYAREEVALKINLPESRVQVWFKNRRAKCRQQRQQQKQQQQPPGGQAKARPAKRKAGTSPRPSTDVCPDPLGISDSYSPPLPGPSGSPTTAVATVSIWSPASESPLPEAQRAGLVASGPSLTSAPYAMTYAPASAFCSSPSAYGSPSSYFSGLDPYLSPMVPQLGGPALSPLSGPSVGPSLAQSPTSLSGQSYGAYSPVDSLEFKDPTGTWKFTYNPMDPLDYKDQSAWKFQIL
HSF1, sequence (Q00613 whole entry): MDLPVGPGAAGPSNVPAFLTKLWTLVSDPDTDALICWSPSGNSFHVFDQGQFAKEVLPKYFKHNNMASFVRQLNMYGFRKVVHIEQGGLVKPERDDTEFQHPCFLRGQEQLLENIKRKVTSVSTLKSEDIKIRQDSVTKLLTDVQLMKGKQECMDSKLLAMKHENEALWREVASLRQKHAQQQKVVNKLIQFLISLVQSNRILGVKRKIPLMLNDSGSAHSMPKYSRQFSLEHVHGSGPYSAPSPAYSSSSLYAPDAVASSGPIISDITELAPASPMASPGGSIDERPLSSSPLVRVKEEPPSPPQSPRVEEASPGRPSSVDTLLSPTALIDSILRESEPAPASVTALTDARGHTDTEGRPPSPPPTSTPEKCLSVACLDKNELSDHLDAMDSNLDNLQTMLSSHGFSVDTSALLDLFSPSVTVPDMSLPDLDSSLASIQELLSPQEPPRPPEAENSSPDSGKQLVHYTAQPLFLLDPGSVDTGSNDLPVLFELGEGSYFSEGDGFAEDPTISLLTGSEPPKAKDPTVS
ETV1, sequence (P50549 whole entry): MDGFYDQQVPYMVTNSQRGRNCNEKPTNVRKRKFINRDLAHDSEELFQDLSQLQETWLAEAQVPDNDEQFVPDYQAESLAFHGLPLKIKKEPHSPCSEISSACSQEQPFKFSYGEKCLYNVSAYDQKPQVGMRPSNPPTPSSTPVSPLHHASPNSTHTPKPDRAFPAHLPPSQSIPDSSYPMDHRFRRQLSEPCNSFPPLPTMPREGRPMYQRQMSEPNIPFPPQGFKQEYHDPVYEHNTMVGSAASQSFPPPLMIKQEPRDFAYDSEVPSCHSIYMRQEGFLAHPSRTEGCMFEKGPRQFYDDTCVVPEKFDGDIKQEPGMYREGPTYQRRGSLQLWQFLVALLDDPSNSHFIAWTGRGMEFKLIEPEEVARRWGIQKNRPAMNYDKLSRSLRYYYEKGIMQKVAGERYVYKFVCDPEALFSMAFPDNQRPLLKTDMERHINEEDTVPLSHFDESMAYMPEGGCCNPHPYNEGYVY

Regarding CTCAGA, the binding signal was 1.07 fold enrichment (6-mer frequency, TF over GST control) in the assay with FLI1; 1.12 fold enrichment (6-mer frequency, TF over GST control) with ELK1; 1.13 fold enrichment (6-mer frequency, TF over GST control) with GABPA; 1.1 fold enrichment (6-mer frequency, TF over GST control) in the assay with ERG; 1.14 fold enrichment (6-mer frequency, TF over GST control) with ELF1; 1.1 fold enrichment (6-mer frequency, TF over GST control) with EHF. Besides, the binding signal in the assay with SPI1 is 1.04 fold enrichment (6-mer frequency, TF over GST control); in the assay with SPIB it was 1.01 fold enrichment (6-mer frequency, TF over GST control); with ELK3, 1.02 fold enrichment (6-mer frequency, TF over GST control); with FEV, 1.03 fold enrichment (6-mer frequency, TF over GST control); with ETV5, 1.14 fold enrichment (6-mer frequency, TF over GST control); in the assay with HSF1, 1.17 fold enrichment (6-mer frequency, TF over GST control). Also, the binding signal with SPIC is 1.16 fold enrichment (6-mer frequency, TF over GST control); with ELF4, 1.14 fold enrichment (6-mer frequency, TF over GST control); with ELK4, 1.01 fold enrichment (6-mer frequency, TF over GST control); in the assay with ETV2, 1.18 fold enrichment (6-mer frequency, TF over GST control); with CRX, 1.27 fold enrichment (6-mer frequency, TF over GST control); with ETV1, 1.1 fold enrichment (6-mer frequency, TF over GST control).
